Data: the supplement of paper PMC11732987, “Enantioselective OTUD7B fragment discovery through chemoproteomics screening and high-throughput optimisation” (Communications Chemistry, 2025)

What was measured:
Assay in all cases: log2 ratio of Biotin-Ahx-Ub-VS probe labelling (fragment/DMSO); higher = less target engagement (more negative = stronger competition), active = hit call of the paper (q ≤ 0.05, log2 ratio ≤ -1)
Details in all cases: compound concentration: 200 uM; treatment time: 3 h
USP19 = biological target: T1, USP19 (UniProt O94966)
T1 sequence (whole entry): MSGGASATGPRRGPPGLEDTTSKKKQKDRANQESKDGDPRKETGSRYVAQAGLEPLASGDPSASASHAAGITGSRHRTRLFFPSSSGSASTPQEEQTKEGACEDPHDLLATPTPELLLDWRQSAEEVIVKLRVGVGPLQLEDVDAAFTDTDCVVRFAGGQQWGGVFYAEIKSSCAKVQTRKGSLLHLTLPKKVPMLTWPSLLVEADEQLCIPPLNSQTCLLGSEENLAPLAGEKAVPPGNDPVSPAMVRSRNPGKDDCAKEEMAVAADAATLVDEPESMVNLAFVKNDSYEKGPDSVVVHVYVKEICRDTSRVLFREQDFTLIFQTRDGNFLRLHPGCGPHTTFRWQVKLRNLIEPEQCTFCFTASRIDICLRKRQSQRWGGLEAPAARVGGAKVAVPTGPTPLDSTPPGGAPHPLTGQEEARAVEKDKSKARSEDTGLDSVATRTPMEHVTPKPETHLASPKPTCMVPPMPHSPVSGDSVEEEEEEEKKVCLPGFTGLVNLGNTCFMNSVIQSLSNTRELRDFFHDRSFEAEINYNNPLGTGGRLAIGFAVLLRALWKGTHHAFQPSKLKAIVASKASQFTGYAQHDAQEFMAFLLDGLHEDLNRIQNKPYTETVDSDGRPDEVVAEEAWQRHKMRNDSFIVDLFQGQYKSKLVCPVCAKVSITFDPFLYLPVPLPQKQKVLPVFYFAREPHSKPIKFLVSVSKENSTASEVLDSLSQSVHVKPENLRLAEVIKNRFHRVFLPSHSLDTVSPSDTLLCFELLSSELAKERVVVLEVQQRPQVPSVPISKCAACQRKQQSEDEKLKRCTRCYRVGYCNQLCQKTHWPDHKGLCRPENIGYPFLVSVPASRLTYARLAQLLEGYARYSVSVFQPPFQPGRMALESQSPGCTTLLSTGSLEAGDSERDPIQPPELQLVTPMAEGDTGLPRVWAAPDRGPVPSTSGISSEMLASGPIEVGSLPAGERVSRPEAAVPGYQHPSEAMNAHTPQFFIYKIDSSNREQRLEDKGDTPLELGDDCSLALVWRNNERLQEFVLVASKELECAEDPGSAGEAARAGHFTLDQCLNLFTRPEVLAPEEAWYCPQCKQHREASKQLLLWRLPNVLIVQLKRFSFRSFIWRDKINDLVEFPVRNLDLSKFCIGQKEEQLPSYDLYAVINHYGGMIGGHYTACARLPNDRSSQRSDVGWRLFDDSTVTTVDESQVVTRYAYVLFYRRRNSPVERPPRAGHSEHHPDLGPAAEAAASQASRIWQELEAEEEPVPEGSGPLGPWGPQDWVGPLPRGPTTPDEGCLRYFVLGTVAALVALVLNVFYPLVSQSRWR
Method in brief: (§1)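 Labelled DUBs from HEK293T lysate were NeutrAvidin-enriched, digested with LysC and trypsin, and run by diaPASEF LC-MS/MS. Before that, each 495 µg sample in Tris/CHAPS/IGEPAL buffer with protease inhibitors was treated in triplicate with fragment at 200 µM or vehicle for 3 h, then with Biotin-Ahx-Ub-VS at 0.5 µM final for 1 h. Values are average log2 ratios of fragment over vehicle by unpaired t-test, based on global-median-normalised Spectronaut label-free quantities from proteins with ≥2 unique peptides.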

USP22 = biological target: T2, USP22 (UniProt Q9UPT9)
T2 sequence (whole entry): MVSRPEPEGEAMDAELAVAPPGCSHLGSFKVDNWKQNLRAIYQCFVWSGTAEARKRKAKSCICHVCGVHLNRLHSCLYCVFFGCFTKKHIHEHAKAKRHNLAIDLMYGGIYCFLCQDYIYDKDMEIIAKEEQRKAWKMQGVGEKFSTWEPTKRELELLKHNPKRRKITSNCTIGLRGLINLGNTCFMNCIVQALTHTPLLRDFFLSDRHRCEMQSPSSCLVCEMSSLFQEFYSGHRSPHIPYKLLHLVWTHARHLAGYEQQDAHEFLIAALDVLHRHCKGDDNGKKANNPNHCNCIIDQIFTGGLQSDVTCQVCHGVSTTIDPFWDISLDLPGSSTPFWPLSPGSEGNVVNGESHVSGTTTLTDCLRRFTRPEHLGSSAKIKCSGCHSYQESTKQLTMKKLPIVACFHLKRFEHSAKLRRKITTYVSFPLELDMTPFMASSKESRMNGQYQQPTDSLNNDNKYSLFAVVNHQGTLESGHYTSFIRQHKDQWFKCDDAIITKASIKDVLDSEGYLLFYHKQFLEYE
Method in brief: as §1

USP24 = USP24 (UniProt Q9UPU5)
USP24, sequence (Q9UPU5 whole entry): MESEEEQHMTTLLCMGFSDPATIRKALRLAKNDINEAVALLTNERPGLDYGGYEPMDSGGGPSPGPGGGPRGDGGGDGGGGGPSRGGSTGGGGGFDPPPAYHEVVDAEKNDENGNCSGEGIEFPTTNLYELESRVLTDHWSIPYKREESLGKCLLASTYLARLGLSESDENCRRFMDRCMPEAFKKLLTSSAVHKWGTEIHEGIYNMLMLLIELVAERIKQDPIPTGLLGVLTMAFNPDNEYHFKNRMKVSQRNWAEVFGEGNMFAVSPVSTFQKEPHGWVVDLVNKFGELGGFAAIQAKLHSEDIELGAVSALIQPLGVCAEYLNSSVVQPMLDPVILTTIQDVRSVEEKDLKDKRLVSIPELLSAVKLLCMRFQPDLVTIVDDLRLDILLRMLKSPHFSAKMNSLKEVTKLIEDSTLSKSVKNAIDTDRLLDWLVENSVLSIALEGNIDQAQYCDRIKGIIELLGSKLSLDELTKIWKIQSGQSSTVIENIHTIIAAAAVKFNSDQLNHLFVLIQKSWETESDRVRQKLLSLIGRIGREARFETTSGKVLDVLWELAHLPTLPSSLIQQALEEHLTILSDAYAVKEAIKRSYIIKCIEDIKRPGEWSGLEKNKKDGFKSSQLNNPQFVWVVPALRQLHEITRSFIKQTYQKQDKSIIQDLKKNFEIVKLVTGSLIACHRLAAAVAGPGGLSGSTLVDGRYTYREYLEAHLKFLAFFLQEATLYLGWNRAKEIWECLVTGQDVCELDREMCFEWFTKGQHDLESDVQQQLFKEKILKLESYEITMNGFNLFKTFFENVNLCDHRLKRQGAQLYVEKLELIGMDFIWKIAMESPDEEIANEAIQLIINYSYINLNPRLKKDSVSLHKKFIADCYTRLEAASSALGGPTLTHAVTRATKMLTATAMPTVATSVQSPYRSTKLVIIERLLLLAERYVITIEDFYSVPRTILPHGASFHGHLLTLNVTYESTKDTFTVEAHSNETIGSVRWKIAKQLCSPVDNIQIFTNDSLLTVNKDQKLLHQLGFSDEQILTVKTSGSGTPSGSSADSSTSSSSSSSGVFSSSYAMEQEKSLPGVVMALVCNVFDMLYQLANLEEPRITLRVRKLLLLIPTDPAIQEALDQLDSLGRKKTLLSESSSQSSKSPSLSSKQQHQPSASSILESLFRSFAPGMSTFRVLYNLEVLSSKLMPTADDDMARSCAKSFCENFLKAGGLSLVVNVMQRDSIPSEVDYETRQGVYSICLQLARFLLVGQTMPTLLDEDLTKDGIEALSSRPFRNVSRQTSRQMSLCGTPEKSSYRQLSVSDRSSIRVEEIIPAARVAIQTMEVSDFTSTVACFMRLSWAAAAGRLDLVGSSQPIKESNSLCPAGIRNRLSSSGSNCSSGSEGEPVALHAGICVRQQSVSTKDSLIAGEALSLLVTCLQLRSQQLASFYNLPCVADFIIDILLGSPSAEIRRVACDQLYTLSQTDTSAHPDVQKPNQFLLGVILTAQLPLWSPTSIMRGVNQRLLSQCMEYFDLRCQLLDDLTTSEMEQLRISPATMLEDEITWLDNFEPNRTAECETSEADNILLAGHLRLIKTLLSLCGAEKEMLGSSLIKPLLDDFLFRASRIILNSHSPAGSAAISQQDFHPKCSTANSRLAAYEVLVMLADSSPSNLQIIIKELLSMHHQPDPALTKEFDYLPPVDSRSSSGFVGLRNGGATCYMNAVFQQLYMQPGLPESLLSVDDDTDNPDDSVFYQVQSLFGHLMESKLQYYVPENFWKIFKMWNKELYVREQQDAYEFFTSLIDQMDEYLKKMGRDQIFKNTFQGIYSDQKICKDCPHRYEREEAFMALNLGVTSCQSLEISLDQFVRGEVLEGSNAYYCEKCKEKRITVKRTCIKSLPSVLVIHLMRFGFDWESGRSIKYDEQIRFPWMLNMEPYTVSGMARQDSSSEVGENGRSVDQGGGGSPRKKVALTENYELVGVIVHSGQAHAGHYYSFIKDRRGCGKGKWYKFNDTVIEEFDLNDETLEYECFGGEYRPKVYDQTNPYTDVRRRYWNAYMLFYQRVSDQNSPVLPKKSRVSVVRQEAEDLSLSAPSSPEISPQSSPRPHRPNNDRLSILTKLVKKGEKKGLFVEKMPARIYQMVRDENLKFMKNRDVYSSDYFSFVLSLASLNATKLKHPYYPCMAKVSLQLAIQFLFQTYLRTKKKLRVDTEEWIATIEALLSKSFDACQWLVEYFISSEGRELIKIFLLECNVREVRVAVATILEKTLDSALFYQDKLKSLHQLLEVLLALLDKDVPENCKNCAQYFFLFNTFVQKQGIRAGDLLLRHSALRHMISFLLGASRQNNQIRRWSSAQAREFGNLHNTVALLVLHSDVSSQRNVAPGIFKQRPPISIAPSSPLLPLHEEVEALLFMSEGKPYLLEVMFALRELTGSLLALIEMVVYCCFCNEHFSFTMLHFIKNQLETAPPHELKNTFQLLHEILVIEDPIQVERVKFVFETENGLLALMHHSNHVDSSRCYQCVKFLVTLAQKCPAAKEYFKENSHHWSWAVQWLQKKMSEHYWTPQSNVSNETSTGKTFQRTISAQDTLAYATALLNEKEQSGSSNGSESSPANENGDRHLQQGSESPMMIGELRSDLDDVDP
Method in brief: as §1

USP25 = biological target: T3, USP25 (UniProt Q9UHP3)
T3 sequence (whole entry): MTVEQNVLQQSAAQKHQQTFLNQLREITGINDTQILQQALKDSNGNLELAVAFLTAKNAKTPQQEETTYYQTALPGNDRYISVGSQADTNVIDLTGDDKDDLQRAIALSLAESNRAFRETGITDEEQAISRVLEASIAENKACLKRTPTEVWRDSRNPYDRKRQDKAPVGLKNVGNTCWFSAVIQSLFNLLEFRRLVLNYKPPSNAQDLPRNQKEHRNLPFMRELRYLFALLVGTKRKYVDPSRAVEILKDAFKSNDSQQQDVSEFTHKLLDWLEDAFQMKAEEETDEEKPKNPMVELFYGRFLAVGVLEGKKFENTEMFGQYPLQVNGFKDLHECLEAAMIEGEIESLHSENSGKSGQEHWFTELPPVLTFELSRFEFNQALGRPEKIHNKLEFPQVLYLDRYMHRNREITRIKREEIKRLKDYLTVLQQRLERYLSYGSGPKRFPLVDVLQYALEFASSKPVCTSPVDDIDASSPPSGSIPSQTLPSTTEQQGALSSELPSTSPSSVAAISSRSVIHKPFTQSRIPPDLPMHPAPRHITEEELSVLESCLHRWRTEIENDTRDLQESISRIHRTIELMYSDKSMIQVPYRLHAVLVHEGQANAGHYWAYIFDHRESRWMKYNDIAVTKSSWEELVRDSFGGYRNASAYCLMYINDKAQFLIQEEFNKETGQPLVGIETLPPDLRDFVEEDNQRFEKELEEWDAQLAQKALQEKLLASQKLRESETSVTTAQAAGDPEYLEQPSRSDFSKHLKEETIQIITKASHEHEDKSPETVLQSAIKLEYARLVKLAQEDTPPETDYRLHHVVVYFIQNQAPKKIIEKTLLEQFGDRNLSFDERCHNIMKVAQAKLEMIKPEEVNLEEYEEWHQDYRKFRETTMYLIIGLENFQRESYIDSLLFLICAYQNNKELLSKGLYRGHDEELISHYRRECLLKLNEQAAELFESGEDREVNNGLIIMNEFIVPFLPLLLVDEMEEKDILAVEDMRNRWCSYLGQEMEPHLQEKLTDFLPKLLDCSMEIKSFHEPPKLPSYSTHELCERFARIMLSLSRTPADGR
Method in brief: as §1

USP28 = biological target: T4, USP28 (UniProt Q96RU2)
T4 sequence (whole entry): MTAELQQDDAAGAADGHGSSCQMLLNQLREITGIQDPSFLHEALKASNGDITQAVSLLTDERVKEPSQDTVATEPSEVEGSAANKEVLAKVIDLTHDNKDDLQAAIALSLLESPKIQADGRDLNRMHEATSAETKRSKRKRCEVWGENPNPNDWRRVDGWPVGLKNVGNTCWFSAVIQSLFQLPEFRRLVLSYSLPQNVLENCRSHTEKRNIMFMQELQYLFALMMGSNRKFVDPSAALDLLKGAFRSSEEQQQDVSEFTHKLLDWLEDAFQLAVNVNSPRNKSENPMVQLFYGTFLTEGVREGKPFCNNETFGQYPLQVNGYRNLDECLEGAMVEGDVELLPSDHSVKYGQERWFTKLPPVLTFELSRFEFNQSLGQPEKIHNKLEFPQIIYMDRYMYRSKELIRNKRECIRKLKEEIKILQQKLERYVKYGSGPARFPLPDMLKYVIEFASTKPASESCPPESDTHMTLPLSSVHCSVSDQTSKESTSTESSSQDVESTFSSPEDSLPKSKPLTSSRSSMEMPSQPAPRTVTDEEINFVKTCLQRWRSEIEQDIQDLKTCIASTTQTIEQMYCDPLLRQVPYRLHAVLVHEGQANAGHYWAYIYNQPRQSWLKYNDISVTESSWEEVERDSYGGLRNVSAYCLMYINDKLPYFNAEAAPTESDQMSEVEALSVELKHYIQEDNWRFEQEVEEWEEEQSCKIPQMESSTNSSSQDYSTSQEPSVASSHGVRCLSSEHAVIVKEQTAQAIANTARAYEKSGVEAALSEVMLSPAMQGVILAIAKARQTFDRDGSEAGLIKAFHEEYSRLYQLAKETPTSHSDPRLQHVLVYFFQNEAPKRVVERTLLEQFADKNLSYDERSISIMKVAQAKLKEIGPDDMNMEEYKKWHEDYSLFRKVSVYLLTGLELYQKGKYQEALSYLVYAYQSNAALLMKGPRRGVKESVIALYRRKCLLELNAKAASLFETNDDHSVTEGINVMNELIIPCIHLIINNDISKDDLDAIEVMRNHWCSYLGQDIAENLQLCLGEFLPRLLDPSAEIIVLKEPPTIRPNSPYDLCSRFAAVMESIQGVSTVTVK
Method in brief: as §1

Measured: log2 ratio of Biotin-Ahx-Ub-VS probe labelling

Cl.O=C(CCl)NCCc1ncc(F)cc1F
inactive: USP19 -0.108 | USP22 -0.0071 | USP24 -0.335 | USP25 -0.361 | USP28 -0.502
